The supplement of paper PMC12350171
Where a name gives a salt, the structure may show the parent alone. Unmarked numbers belong to inactive results.

Assays:
Conditions in all cases: 20 µM
[1] = test system: Salmonella enterica typhimurium; assay: growth AUC normalised to DMSO control (fraction of control); higher = less growth inhibition, active = hit call of the paper
Method in brief: (§1)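 Pathogens were passaged twice under anaerobic conditions, then inoculated into pre-reduced mGAM plates at a starting OD578 of 0.01, with compound at 20 μM and 1% DMSO, and sealed with breathable membranes. For Haemophilus parainfluenzae, the medium was supplemented with hemin and NAD. OD578 was read every hour for 24 h in three biological replicates. Growth-curve AUC was calculated by the trapezoidal rule up to the exponential-to-stationary transition and normalised to DMSO controls on the same plate.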

Shigella flexneri = assay: as above
Method in brief: as §1

Vibrio cholerae = assay: as above
Method in brief: as §1

[2] = test system: Yersinia pseudotuberculosis; assay: as above
Method in brief: as §1

P. vulgatus RND KO = assay: growth AUC normalised to DMSO control (median) (fraction of control); higher = less growth inhibition, active = hit call of the paper
Method in brief: (§2)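 Strains were passaged twice overnight without oxygen, then grown in mGAM in 96-well plates with each approved-drug library compound at 20 μM and 1% DMSO, starting at OD578 0.01. OD578 was read hourly for 24 h inside an anaerobic incubator. Curves were truncated at entry into stationary phase, and the trapezoidal-rule area under the curve was normalised to same-plate vehicle wells. The value is the median across three biological replicates.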

P. vulgatus WT = assay: as above
Method in brief: as §2

[3] = test system: S. enterica typhimurium WT; assay: as above
Method in brief: as §2

[4] = test system: S. enterica typhimurium tolC KO; assay: as above
Method in brief: as §2
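Wherever growth AUC normalised to DMSO control (median) is given: active when median AUC fell below 0.1.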

Row | SMILES | growth AUC normalised to DMSO control [1] | growth AUC normalised to DMSO control (Shigella flexneri) | growth AUC normalised to DMSO control (Vibrio cholerae) | growth AUC normalised to DMSO control [2] | growth AUC normalised to DMSO control (P. vulgatus RND KO) | growth AUC normalised to DMSO control (P. vulgatus WT) | growth AUC normalised to DMSO control [3] | growth AUC normalised to DMSO control [4]
1 | CCCCOc1cc(C(=O)NCCN(CC)CC)c2ccccc2n1 [Dibucaine] | 1 | 1.03 | 1.03 | 1.05 | 1.04 | 1.01 | 1.01 | 0.993
2 | Cc1ccnc(NS(=O)(=O)c2ccc(N)cc2)n1 [Sulfamerazine] | 0.973 | 1.03 | 0.977 | 1.01 | 0.988 | 1.01 | 0.986 | 0.998
3 | CC[C@]12CCCN3CCc4c(n(c5ccccc45)[C@@](O)(C(=O)OC)C1)[C@@H]32 [Vincamine] | 1.02 | 0.979 | 0.995 | 0.989 | 1.02 | 1.05 | 1.02 | 1
4 | CCN1CCCC(OC(=O)C(c2ccccc2)c2ccccc2)C1 (stereo not given) [Piperidolate hydrochloride] | 1.01 | 1.02 | 1.03 | 0.967 | 1.03 | 1.04 | 0.998 | 0.976
5 | CCC1(C)CC(=O)NC1=O (stereo not given) [Ethosuximide] | 1.02 | 1.02 | 1.03 | 0.999 | 1.02 | 1.05 | 1 | 0.963
6 | COc1cc(N)c(Cl)cc1C(=O)NC1CCN(CCCOc2ccc(F)cc2)CC1OC (stereo not given) [Cisapride] | 1 | 1.01 | 0.929 | 0.989 | 0.945 | 0.941 | 1 | 0.947
7 | CCOc1ccccc1OC(c1ccccc1)C1CNCCO1 (stereo not given) [Reboxetine mesylate] | 0.991 | 0.986 | 1.01 | 0.995 | 1.01 | 1.01 | 1 | 0.988
8 | CN(C)CCC=C1c2ccccc2CCc2ccccc21 [Amitryptiline hydrochloride] | 0.997 | 0.999 | 0.905 | 1.01 | 0.993 | 0.959 | 0.998 | 0.97
9 | C#C[C@]1(O)CC[C@H]2[C@@H]3CCc4cc(OC)ccc4[C@H]3CC[C@@]21C [Mestranol] | 0.987 | 1.01 | 1.01 | 1.01 | 0.968 | 0.96 | 0.999 | 0.988
10 | Clc1ccc(Cn2c(CN3CCCC3)nc3ccccc32)cc1 [Clemizole hydrochloride] | 0.98 | 0.988 | 0.922 | 0.986 | 0.902 | 0.857 | 0.997 | 0.949
11 | CS(=O)(=O)c1ccc([C@@H](O)[C@@H](CO)NC(=O)C(Cl)Cl)cc1 [Thiamphenicol] | 0.408 (active) | 0.0249 (active) | 0.037 (active) | 0.866 (active) | 0.0183 (active) | 0.0102 (active) | 0.509 | 0.281
12 | Clc1cc(Cl)c(OCC#CI)cc1Cl [Haloprogin] | 1.02 | 1.02 | 1.05 | 0.973 | 1.01 | 1.08 | 1.04 | 0.993
13 | CC(=O)Oc1cc(C(C)C)c(OCCN(C)C)cc1C [Moxisylyte hydrochoride] | 0.992 | 0.992 | 0.991 | 0.99 | 0.999 | 1 | 1.01 | 1
14 | CNC[C@H](O)[C@@H](O)[C@H](O)[C@H](O)CO [Meglumine] | 1.02 | 1 | 1.04 | 0.984 | 1.01 | 1.04 | 1.01 | 1
15 | COc1nc(C)nc(Cl)c1NC1=NCCN1 [Moxonidine] | 1.01 | 1.03 | 1.04 | 1.02 | 0.994 | 0.995 | 1 | 0.999
16 | CN(C)CCN(Cc1cccs1)c1ccccn1 [Methapyrilene hydrochloride] | 0.977 | 0.972 | 0.995 | 0.994 | 1.01 | 0.995 | 1 | 0.985
17 | Fc1ccc([C@@H]2CCNC[C@H]2COc2ccc3c(c2)OCO3)cc1 [Paroxetine hydrochloride] | 0.995 | 1 | 0.94 | 0.991 | 0.997 | 1.02 | 0.998 | 0.982
18 | CC(C)(C)NC(=O)[C@H]1CC[C@H]2[C@@H]3CC[C@H]4NC(=O)C=C[C@]4(C)[C@H]3CC[C@]12C [Finasteride] | 1.02 | 1.02 | 1.03 | 1.01 | 1.02 | 1.04 | 1.01 | 0.895
19 | COc1cc(OC)c(C(=O)CCCN2CCCC2)c(OC)c1 [Buflomedil hydrochloride] | 1 | 0.997 | 0.997 | 1.01 | 0.997 | 0.994 | 0.995 | 1
20 | Cn1ccnc1S [Methimazole] | 1.01 | 1.02 | 1.02 | 1.01 | 0.996 | 1.01 | 1 | 0.988
21 | Cc1cc(C(C)(C)CC(C)(C)C)ccc1OCCOCC[N+](C)(C)Cc1ccccc1 [Methyl benzethonium chloride] | 1.01 | 0.999 | 0.943 | 1.02 | 0.0136 (active) | 0.0206 (active) | 1.01 | 0.962
22 | CC(C)(Sc1cc(C(C)(C)C)c(O)c(C(C)(C)C)c1)Sc1cc(C(C)(C)C)c(O)c(C(C)(C)C)c1 [Probucol] | 0.996 | 1.02 | 0.998 | 0.985 | 1 | 0.997 | 1.01 | 1
23 | CN1C2CCCC1CC(NC(=O)c1nn(C)c3ccccc13)C2 (stereo not given) [Granisetron] | 1 | 1.02 | 1.01 | 1 | 1 | 0.987 | 0.982 | 1
24 | CC(=O)N(CC(O)CN(C(C)=O)c1c(I)c(C(=O)NCC(O)CO)c(I)c(C(=O)NCC(O)CO)c1I)c1c(I)c(C(=O)NCC(O)CO)c(I)c(C(=O)NCC(O)CO)c1I (stereo not given) [Iodixanol] | 0.977 | 0.943 | 0.99 | 0.977 | 1 | 0.98 | 0.996 | 1
25 | NNC(=O)c1ccncc1 [Isoniazid] | 1.02 | 1.04 | 1.05 | 0.942 | 1.04 | 1.07 | 1.01 | 0.989
26 | Cc1ccccc1C(OCCN(C)C)c1ccccc1 (stereo not given) [Orphenadrine hydrochloride] | 1 | 1.02 | 1.02 | 0.992 | 1.01 | 0.992 | 0.983 | 0.958
27 | Cc1nccn1CC1CCc2c(c3ccccc3n2C)C1=O (stereo not given) [Ondansetron hydrochloride] | 1.01 | 1.04 | 1.01 | 1 | 1.01 | 1.04 | 1 | 0.984
28 | CC(=O)OC[C@H]1O[C@@H]([S-])[C@H](OC(C)=O)[C@@H](OC(C)=O)[C@@H]1OC(C)=O.CCP(CC)CC.[Au+] [Auranofin] | 0.877 (active) | 1.01 | 0.67 (active) | 0.672 (active) | 0.00406 (active) | 0.233 | 0.855 | 0.862
29 | CC1COc2c(N3CCN(C)CC3)c(F)cc3c(=O)c(C(=O)O)cn1c23 (stereo not given) [Ofloxacin] | 0.00746 (active) | 0.0235 (active) | 0.031 (active) | 0.0386 (active) | 0.0133 (active) | 0.0136 (active) | 0.0106 (active) | 0.00311 (active)
30 | CN(C/C=C/c1ccccc1)Cc1cccc2ccccc12 [Naftifine hydrochloride] | 1.01 | 1.01 | 0.933 | 1.04 | 0.996 | 1.01 | 0.998 | 0.932
